Screens from PubChem.
D1 potentiator: potentiators of human D1 dopamine receptor; P21728; HEK293 TREx D1 cells, calcium flux, dopamine EC20 potentiation; potentiation, % at 10 µM; 360,000 tested, 0.036% active; AID 504651; in the data active means potentiation above about 30%; further: 0% is about no effect
Target sequence (P21728 whole entry, looked up): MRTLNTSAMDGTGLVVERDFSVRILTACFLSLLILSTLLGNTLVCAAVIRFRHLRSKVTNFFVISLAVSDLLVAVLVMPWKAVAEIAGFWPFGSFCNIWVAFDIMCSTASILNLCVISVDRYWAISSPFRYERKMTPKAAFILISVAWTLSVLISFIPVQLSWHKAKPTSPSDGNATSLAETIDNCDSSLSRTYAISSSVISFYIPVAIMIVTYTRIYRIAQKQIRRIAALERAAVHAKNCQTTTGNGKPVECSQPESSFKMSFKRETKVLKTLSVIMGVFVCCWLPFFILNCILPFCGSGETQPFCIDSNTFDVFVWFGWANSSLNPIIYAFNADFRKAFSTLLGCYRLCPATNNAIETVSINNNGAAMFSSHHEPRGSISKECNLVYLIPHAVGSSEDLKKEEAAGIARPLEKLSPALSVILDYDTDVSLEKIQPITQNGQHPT
DRD3 agonist: activates the human D3 dopamine receptor; P35462; D3R DiscoveRx beta-arrestin cells, luminescence, 90 min; max activation, %; 410,000 tested, 0.58% active; AID 652048; in the data active means max activation above about 30%; further: 0% is about no effect
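Agonist-mode cell screen: cells plated at 1500/well and incubated overnight at 37 °C, then exposed to library compounds for 90 min at 37 °C. Detection reagent was added for 30–60 min at room temperature, and luminescence was read.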
D3 antag: blocks the human D3 dopamine receptor | AID 652054 | max response, negative = inhibition, % | P35462 | 360,000 tested, 2.5% active | D3R cells, DiscoveRx beta-arrestin luminescence, antagonist mode; active compounds read low; in the data active means max response below about -50%; inconclusive means no clear call, values can overlap the other calls; further: on the % scale 0 is the no-effect control and ±100 the full control effect
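Cells plated overnight at 1500 cells/well, then exposed to library compounds with dopamine controls for 90 minutes at 37 degrees C. DiscoveRx reagent added for 30–60 minutes at room temperature; luminescence read, quantitative HTS format.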
BCR signal inh: inhibitors of chronic active B-cell receptor signaling. ABC-DLBCL IkBa-CBG/CBR reporter, luminescence ratio, 4 h. Potency, µM (titrated, usually from 46.1 µM), without a hit: top-dose activity change, negative = inhibition, usual class: inhibitors. 340,000 tested, 0.05% active. AID 493014; active means well fitted inhibition curve with a large enough effect in the signal ratio, with a control signal flat, not every such curve was filed as active; inconclusive means small, poorly fitted or top-dose-only effect, or effect the other way, or a change in a side signal; the % refers to the signal ratio;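 further: potency means the concentration at half of the fitted maximal effect; plate controls were basal doxycycline-induced cells for no effect and cells given 10 µM MG132 for full effect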
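Concentration-response series (up to 46 uM) were applied to TMD8 dual-reporter cells for 4 h at 37C with doxycycline. Green/red ratio, after filter-overlap correction, defined %Activity; red signal alone was normalised to basal cells and zero luminescence.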
D1 ag: activates the human D1 dopamine receptor; P21728; activation, % at 2 µM; HEK293 T-REx D1 cells, calcium flux, agonist mode; 360,000 tested, 1% active; in the data active means activation above about 30%; further: 0% is about no effect
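Tetracycline-induced HEK293 TREx D1 cells, force-coupled to calcium signalling, were dye-loaded with a no-wash calcium kit. Compound was pin-added after a 10 s baseline. Fluorescence was read kinetically at 1 cycle/s for 180 s, with calcium rises flagged as agonism.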
D1 antagonist: human D1 dopamine receptor antagonism; activity change, negative = inhibition, % at 10 µM; P21728; HEK293 TREx D1 cells, calcium flux, dopamine EC80; active compounds read low; 360,000 tested, 3.2% active; in the data active means activity change below about -30%; further: on the % scale 0 is the no-effect control and ±100 the full control effect
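Allosteric or orthosteric antagonism assessed as attenuation of the calcium response to EC80 dopamine, added 180 s after compound, in induced HEK293 Trex D1 cells loaded with no-wash calcium dye.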
The depositor's hits bear a star; ? = inconclusive; / = no result shown; ! = not confirmed by another sample. Most compounds without a hit are left out; they make up all but 6% or so of the library.

SMILES	D1 potentiator	DRD3 agonist	D3 antag	BCR signal inh	D1 ag	D1 antagonist
CCOC(=O)c1c(C)oc2c1c(C=NCCO)c(O)c1ccccc12	-4	1	-22	?	4	-41*
COc1cnc(-c2ccccn2)nc1Oc1ccc(Cl)cc1	3	-5	-73*	5%	2	25
Cc1cc(C)nc(NS(=O)(=O)c2ccc(NC(=O)c3cccc(N4C(=O)CCC4=O)c3)cc2)n1	-1	-8	-59*	3%	-1	-21
COc1cc(NC(=O)Nc2nc(C(N)Cc3ccc(C(F)(F)F)cc3)cs2)cc(OC)c1OC (stereo not given)	/	2	8	/	/	/
COc1cc2cc(C(=O)N3CCOCC3)cc(-c3ccc(C)cc3)c2cc1OC	-4	-2	9	16µM*	4	-1
Cc1ccc(NC(=O)Cc2coc3ccc(C(C)C)cc23)cc1Cl	0	3	/	/	38*	-2
COC(=O)[C@H](CCSC)NC(=O)Cn1ccc(N)nc1=O	-2	-3	-51*	1%	2	/
CCc1ccc(-n2c(=O)c3sc4ccccc4c3n(CC(=O)NC3CCCCC3)c2=O)cc1	2	-4	/	/	0	-24
CCOC1=C2[C@@H](CN(S(=O)(=O)c3ccccc3C)[C@H]2c2ccc(Cl)cc2)[C@H]2C(=O)N(c3ccccc3)C(=O)[C@H]2C1	/	18	-6	/	/	/
Cc1ccc2[nH]cc(C(c3ccccc3)c3cccs3)c2c1 (stereo not given)	1	-6	/	/	3	3
Cc1ccccc1Cn1c(=O)n(CCCCCC(=O)NCc2ccc3c(c2)OCO3)c(=O)c2sccc21	0	5	/	/	2	-20
CN1CCC(N(CCc2ccccc2)C(=O)CCC(=O)O)CC1	5	0	7	5%	3	-32*
CCN(C(=O)CSc1nc(C)nc2sc(C)c(C)c12)c1ccc(F)cc1	-6	-2	-2	-1%	3	8
CCOc1ccc(NC(=O)CN(C)C(=O)c2ccc(C3SCCS3)cc2)cc1OCC	-19	-6	14	4%	1	-45*
Cc1ccc(S(=O)(=O)NN=Cc2ccco2)cc1	/	8	11	/	/	/
COc1ccc(/C=C\C(=O)NCC(=O)N/N=C/c2ccc(O)cc2O)cc1	-10	4	-7	?	1	1
Cc1ccc2c(c1)C(=O)C(=O)N2Cc1ccc(Cl)cc1	/	-34	-64*	?	/	/
Cc1ccc(C(=O)Nc2ccon2)cc1S(=O)(=O)N1CCOCC1	0	32*	15	-3%	0	0
Cc1ccc(Cl)cc1N1CCN(C(=S)NCc2ccco2)CC1	-9	-11	-28	?	1	/
CC[C@H](C)[C@@H]1NC(=O)c2cc([N+](=O)[O-])cc(I)c2NCC[C@@H](C(N)=O)NC(=O)[C@H](CCCN=C(N)N)NC1=O	-2	1	18	1%	-3	11
COC(=O)C(CC(C)C)NC(=O)C(Cc1ccccc1)NC(=O)C1CCCN1C(=O)OC(C)(C)C (stereo not given)	-1	-9	-17	-3%	-1	23
CCCCCCSc1cccc(-c2nc3ccc(Cl)cn3c2NCCCC)c1	/	33*!	53	/	/	/
COc1ccc2sc(N(Cc3cccnc3)C(=O)C3CCCCC3)nc2c1	-1	-2	/	0%	11	/
CCC1=C[C@@H]2CN(C1)Cc1c([nH]c3ccccc13)[C@@](C(=O)OC)(c1cc3c(cc1OC)N(C)[C@H]1[C@@](O)(C(=O)OC)[C@H](OC(C)=O)[C@]4(CC)C=CCN5CC[C@]31[C@@H]54)C2	/	-6	/	/	/	/
O=C(NN=C1CCCCC1)NC1CCCCC1	2	-3	10	?	0	-85*
SMILES	D1 potentiator	DRD3 agonist	D3 antag	BCR signal inh	D1 ag	D1 antagonist
Cn1c(=O)cc(SCC(=O)NCCCN2CCN(c3ccccc3F)CC2)c2ccccc21	-17	-5	-71*	-9%	0	-29
COc1cc(-c2cc(C(=O)Nc3ccccc3N3CCOCC3)c3ccccc3n2)cc(OC)c1OC	3	5	21	?	3	-4
CCCCCS(=O)(=O)c1oc(-c2cccs2)nc1S(=O)(=O)c1ccc(C)cc1	-1	-35	/	/	5	-22
Cc1cc(-c2csc(NC(=O)C3=COCCO3)n2)c(C)n1C	-4	6	14	3%	0	-12
O=C(CN1CCN(Cc2ccccc2)CC1)Nc1cccc(Cl)c1Cl	/	5	13	/	/	/
C#CCOCCOCCOCCNc1nc(N2CCN(C(=O)Cn3cc(CCCN=C(N)N)nn3)CC2)nc(N2CCN(C(=O)[C@H]([C@@H](C)CC)n3cc(CCCCN)nn3)CC2)n1	-1	-20	0	0%	5	-4
Cc1ccc2[nH]cc(/C=C/c3cc[n+](C)cc3)c2c1	1	3	-5	-2%	30*	3
Cc1ccc(CCNC(=O)CCCn2c(=O)c3ccccc3n(Cc3ccccc3C)c2=O)cc1	0	2	/	/	5	-27
CCS/C(N)=N/N=C/c1cc(C)ccc1O	25	-6	-53*	?	0	-7
O=C1CC(c2ccco2)CC2=C1C(c1cccnc1)n1nc(C(F)(F)F)nc1N2 (stereo not given)	-4	/	/	/	11	0
Oc1ccc2[nH]ccc2c1	-4	-7	-17	1%	3	-30*
COc1ccc(CN2CCN(Cc3ccccc3C(F)(F)F)CC2)c(OC)c1	-12	-36	?	-2%	9	-26
COc1cc2ncc3c(-c4ccc(C)cc4)nn(-c4ccc(F)cc4F)c3c2cc1OC	1	1	/	/	7	2
COc1ccc(N2CCN(C(=O)c3ccc(C)c(NC(=O)c4nsc5ccccc45)c3)CC2)cc1	2	-6	/	/	0	1
CC[N+]1=C(C)C(C)(C)c2cc(C)ccc21	-7	-2	11	13%	17	-34*
CCC1CN(C(=O)N2CCC(C(=O)NCc3cccs3)CC2)c2ccccc2O1 (stereo not given)	-6	6	/	/	0	9
CCN(C(=O)CSc1nc(C)nc2sc(C)c(C)c12)C1CCS(=O)(=O)C1 (stereo not given)	0	9	9	0%	0	-33*
CCN=C1S/C(=C\c2cn(C(C)=O)nc2-c2ccccc2)C(=O)N1CC	6	64*	58	18%	-2	-17
CCc1ccc(S(=O)(=O)NCCc2csc(C)n2)s1	-1	2	11	-2%	1	-37*
S=c1[nH]nc(-c2cccc(Br)c2)o1	2	-1	9	16%	1	0
COc1ccc(CNC(=O)Cn2cnc3c(NCc4ccccc4)ncnc32)cc1	/	-3	?	0%	/	/
COc1ccc(Br)cc1S(=O)(=O)N1CCN(S(=O)(=O)c2ccc3c(c2)OCCO3)CC1	2	/	/	/	2	6
CCOC(=O)c1cnc(-n2nc(C)cc2C)nc1N(CC)CC	-4	-11	-59*	?	1	-21
